# Test results from publication PMC7862700, “An all-to-all approach to the identification of sequence-specific readers for epigenetic DNA modifications on cytosine”.
# Assays:
# Assay in all cases: DAPPL (digital affinity profiling via proximity ligation, sequencing); 10 mM Tris-HCl pH 7.5, 50 mM NaCl, 1 mM DTT, 4% glycerol, room temperature, 30 min; GST-TFs on glutathione beads, 16-mer random dsDNA library, 0.1% formaldehyde crosslink after washing; high values mean tight binding
# [1] = target: T1, FEV (Homo sapiens, UniProt Q99581 1-238); conditions: protein: recombinant; tags: N-terminal GST; dsDNA, one strand shown
# T1 sequence: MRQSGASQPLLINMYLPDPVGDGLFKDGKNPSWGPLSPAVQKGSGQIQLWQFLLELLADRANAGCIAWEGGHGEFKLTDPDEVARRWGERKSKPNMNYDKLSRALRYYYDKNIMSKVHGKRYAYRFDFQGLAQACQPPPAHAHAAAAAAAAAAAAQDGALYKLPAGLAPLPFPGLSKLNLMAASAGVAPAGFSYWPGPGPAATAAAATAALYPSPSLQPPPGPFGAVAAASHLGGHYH
# Summary of the method: (§1)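 Binding signal is given per hexamer as its read frequency for a factor divided by its frequency in the tag-only sample. GST-fused human transcription factors were expressed in yeast, captured on glutathione beads, barcoded with DNA and pooled with that sample, then incubated with 200 nmole of a 16-mer random double-stranded DNA library in Tris/NaCl/DTT/glycerol buffer for 30 min at room temperature. The pools were then washed, crosslinked, proximity-ligated, amplified by PCR and sequenced on an Illumina NextSeq500.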
# [2] = target: ETV5 (Homo sapiens, UniProt P41161 1-510); conditions: protein: recombinant; tags: N-terminal GST; dsDNA, one strand shown
# Sequence of ETV5 (P41161 whole entry): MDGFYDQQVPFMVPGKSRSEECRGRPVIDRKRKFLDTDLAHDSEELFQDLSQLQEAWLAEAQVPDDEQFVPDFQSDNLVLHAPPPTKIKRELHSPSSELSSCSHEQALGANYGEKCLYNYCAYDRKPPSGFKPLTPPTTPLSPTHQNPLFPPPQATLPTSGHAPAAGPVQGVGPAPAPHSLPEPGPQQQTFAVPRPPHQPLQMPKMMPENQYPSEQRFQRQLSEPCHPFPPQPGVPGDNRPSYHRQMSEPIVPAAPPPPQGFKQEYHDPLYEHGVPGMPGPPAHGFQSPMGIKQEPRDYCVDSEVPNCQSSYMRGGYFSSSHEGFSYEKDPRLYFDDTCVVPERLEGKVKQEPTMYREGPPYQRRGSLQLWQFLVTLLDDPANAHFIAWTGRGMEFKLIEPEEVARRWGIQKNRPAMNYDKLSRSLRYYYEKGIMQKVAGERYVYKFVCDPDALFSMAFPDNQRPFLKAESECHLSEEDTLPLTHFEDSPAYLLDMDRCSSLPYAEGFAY
# Summary of the method: as §1
# [3] = target: HSF1 (Homo sapiens, UniProt Q00613 1-529); conditions: protein: recombinant; tags: N-terminal GST; chain copies: 3; dsDNA, one strand shown
# Sequence of HSF1 (Q00613 whole entry): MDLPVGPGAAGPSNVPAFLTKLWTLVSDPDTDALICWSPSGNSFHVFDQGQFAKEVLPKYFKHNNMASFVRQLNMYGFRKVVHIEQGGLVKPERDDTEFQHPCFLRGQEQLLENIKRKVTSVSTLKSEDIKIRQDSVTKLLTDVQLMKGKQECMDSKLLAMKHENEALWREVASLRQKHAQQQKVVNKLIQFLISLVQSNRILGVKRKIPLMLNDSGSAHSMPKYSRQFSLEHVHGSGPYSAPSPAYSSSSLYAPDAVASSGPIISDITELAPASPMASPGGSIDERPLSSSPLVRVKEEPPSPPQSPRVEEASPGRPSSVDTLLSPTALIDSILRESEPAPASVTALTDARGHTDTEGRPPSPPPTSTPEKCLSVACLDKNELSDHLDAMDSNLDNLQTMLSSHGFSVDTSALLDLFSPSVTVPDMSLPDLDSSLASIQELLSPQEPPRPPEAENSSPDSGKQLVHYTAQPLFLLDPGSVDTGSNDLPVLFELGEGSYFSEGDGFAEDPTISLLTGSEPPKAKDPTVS
# Summary of the method: as §1
# [4] = target: T2, SPIC (Homo sapiens, UniProt Q8N5J4 1-248); conditions: protein: recombinant; tags: N-terminal GST; dsDNA, one strand shown
# T2 sequence: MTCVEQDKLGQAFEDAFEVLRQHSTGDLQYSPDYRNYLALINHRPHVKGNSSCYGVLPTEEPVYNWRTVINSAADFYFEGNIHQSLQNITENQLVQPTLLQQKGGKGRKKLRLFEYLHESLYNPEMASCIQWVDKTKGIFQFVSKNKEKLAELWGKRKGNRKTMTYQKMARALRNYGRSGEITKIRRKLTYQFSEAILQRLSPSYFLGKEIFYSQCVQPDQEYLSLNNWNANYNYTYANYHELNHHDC
# Summary of the method: as §1
# [5] = target: ELF4 (Homo sapiens, UniProt Q99607 1-663); conditions: protein: recombinant; tags: N-terminal GST; dsDNA, one strand shown
# Sequence of ELF4 (Q99607 whole entry): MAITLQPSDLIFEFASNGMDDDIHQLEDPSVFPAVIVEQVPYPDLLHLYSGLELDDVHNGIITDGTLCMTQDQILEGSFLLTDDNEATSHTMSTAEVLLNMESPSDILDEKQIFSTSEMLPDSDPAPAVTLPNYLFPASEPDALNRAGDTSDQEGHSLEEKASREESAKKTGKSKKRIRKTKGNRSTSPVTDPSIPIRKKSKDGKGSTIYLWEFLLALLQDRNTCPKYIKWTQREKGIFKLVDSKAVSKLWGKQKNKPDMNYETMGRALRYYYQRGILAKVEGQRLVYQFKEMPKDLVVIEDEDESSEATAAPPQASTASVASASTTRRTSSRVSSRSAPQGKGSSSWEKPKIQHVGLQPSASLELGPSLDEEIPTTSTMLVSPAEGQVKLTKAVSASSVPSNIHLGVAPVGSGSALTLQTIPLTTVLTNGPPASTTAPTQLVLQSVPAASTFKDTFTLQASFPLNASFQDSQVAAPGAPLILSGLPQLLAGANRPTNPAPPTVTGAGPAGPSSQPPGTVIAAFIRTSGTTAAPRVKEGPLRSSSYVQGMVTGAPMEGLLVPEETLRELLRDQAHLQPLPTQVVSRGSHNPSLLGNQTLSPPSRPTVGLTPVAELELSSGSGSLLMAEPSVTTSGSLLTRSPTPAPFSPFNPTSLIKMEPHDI
# Summary of the method: as §1
# [6] = target: T3, ELK4 (Homo sapiens, UniProt P28324-2 1-405); conditions: protein: recombinant; tags: N-terminal GST; dsDNA, one strand shown
# T3 sequence: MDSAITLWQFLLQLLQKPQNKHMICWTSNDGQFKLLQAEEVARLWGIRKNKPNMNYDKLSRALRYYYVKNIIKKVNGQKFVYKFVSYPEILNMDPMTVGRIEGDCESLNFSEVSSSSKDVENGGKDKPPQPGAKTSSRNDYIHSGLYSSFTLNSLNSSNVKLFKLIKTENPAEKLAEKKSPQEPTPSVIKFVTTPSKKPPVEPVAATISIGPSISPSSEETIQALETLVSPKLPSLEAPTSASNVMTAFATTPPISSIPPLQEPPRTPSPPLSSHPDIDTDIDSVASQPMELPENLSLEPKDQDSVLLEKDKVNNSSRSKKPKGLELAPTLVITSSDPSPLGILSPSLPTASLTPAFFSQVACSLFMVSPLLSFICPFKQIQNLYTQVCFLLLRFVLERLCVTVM
# Summary of the method: as §1
# [7] = target: T4, ETV2 (Homo sapiens, UniProt O00321 1-342); conditions: protein: recombinant; tags: N-terminal GST; dsDNA, one strand shown
# T4 sequence: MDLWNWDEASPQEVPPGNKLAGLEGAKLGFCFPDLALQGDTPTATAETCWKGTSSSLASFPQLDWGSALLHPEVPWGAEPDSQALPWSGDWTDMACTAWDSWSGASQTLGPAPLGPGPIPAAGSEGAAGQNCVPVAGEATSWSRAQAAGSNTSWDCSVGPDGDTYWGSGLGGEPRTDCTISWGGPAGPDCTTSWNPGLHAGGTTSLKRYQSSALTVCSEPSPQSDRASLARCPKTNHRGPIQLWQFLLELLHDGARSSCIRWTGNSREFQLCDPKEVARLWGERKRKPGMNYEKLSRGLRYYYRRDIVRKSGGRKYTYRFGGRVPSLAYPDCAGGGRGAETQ
# Summary of the method: as §1
# [8] = target: T5, ELF3 (Homo sapiens, UniProt P78545 1-371); conditions: protein: recombinant; tags: N-terminal GST; dsDNA, one strand shown
# T5 sequence: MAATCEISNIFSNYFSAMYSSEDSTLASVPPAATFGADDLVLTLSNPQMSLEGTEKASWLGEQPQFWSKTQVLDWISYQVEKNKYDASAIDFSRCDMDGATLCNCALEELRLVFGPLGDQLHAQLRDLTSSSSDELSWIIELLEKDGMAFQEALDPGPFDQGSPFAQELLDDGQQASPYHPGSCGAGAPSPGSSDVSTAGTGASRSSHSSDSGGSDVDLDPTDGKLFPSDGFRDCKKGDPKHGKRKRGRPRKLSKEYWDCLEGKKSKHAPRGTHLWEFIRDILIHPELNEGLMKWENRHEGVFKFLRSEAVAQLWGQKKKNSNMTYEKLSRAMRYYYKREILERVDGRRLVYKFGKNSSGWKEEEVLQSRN
# Summary of the method: as §1
# [9] = target: CRX (Homo sapiens, UniProt O43186 1-299); conditions: protein: recombinant; tags: N-terminal GST; dsDNA, one strand shown
# Sequence of CRX (O43186 whole entry): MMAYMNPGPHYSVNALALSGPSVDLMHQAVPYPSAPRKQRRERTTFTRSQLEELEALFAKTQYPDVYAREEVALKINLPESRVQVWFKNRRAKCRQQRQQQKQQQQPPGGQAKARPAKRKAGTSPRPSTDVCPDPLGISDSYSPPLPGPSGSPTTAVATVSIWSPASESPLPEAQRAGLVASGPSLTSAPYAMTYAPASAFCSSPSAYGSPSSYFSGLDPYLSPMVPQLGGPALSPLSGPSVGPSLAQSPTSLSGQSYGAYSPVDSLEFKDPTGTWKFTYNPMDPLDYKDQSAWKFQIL
# Summary of the method: as §1
sequence,measurement,setting,value
ATGATC,binding signal,[1],"1.14 fold enrichment (6-mer frequency, TF over GST control)"
same,binding signal,[2],"1.24 fold enrichment (6-mer frequency, TF over GST control)"
same,binding signal,[3],"1.59 fold enrichment (6-mer frequency, TF over GST control)"
same,binding signal,[4],"1.38 fold enrichment (6-mer frequency, TF over GST control)"
same,binding signal,[5],"1.21 fold enrichment (6-mer frequency, TF over GST control)"
same,binding signal,[6],"1.16 fold enrichment (6-mer frequency, TF over GST control)"
same,binding signal,[7],"1.15 fold enrichment (6-mer frequency, TF over GST control)"
same,binding signal,[8],"1.19 fold enrichment (6-mer frequency, TF over GST control)"
same,binding signal,[9],"1.74 fold enrichment (6-mer frequency, TF over GST control)"
